From publication PMC13083723 (Patterns, 2026) come the findings set out here.

Hit rate of the full screen: of about 5,400 compounds, about 190 (3.5%) showed an effect of 50% or more. This excerpt belongs to a sample that is enriched for strong results.

The subject of the test is Vero-E6. Kind of test: primary screen, phospholipidosis by LipidTOX staining; higher = more effect of the substance. The note with it: 10 µM. Put shortly:
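Drug-induced phospholipidosis detected with HCS LipidTOX Red reagent in Vero-E6 cells. Compounds tested at 10 μM, with amiodarone (10 μM) as positive control and DMSO (0.1 v/v %) as vehicle.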
Take `Nc1ccc(S(=O)(=O)[O-])cc1`: the result_ITMP is recorded as -6.57%.

As for `C#C[C@]1(OC(C)=O)CCC2C3CCC4=C/C(=N/O)CCC4C3CC[C@@]21CC` (stereo partly drawn), the result_ITMP is given as 1.9%.

As for `C[C@]12CCC(=O)C=C1CC[C@@H]1[C@@H]2C(=O)C[C@]2(C)C(=O)CC[C@@H]12`, the result_ITMP came to -0.84%.

For `CCC(=O)O[C@@H](OP(=O)(CCCCc1ccccc1)CC(=O)N1C[C@H](C2CCCCC2)C[C@H]1C(=O)[O-])C(C)C` (stereo partly drawn), the result_ITMP is recorded as -3.03%.

Regarding `OC[C@H]1O[C@@](CO)(O[C@H]2O[C@H](CO)[C@@H](O)[C@H](O)[C@H]2O)[C@@H](O)[C@@H]1O`, the result_ITMP is on record as -5.71%.

As to `CN1[C@@H]2CC[C@H]1C[C@@H](OC(=O)c1c[nH]c3ccccc13)C2.CN1[C@@H]2CC[C@H]1C[C@H](OC(=O)c1c[nH]c3ccccc13)C2`, the result_ITMP was 19.1%.

On to `Cc1c(CN(C)C(=O)/C=C/C2=CNC3=NC(=O)CCC3=C2)oc2ccccc12`, for which the result_ITMP is listed as -2.49%.

`Cc1cccc(-c2nc(C(C)(C)C)[nH]c2-c2ccc3nccnc3c2)n1`: the result_ITMP turned out to be -5.96%.

Take `CCOC(=O)Nc1ccc2c(c1)N(C(=O)CCN(CC)CC)c1ccccc1S2`: the result_ITMP is 12%.

For the compound `CC1(C)[C@@H]2C[C@@H](O)[C@@](C)(O)[C@H]1C2`, the result_ITMP came out at -10.7%.

`C[C@H](NC(=O)CCc1nc2ccccc2c(=O)[nH]1)c1ccccc1` [R4A_0003503_001 / SPE_K24283677]: the result_ITMP was -1.61%.

For `Cc1cc(CN2CCN(c3c(Br)cnc4[nH]c(-c5ccc(N6CCN(C)CC6)cc5)nc34)CC2)no1`, the result_ITMP was -0.42%.

As to `CC(C)(C)[C@]1(O)C[C@@H]2OC(=O)C[C@@]23C(=O)O[C@@H]2OC(=O)[C@H](O)C213` (stereo partly drawn), the result_ITMP is given as -3.55%.

Turning to `O=C(O)CCc1ccc(NCc2cccc(Oc3ccccc3)c2)cc1`, the result_ITMP is -4.86%.

Regarding `CCCCCCCCCCCCCCCC(=O)OCCC1CCN(CCCN2c3ccccc3Sc3ccc(S(=O)(=O)N(C)C)cc32)CC1`, the result_ITMP was -5.2%.

As for `OCCN1CCN(CCCN2c3ccccc3Sc3ccc(C(F)(F)F)cc32)CC1`, the result_ITMP came to 60.4%.

As for `O=C([O-])P(=O)([O-])[O-]`, the result_ITMP amounted to -2.03%.

In the case of `CCN(CC)CCOc1ccc(Nc2ncc3cc(-c4c(Cl)cccc4Cl)c(=O)n(C)c3n2)cc1`, the result_ITMP is recorded as 24.2%.

In the case of `CCc1cccc(CC)c1NC(=O)N1Cc2[nH]nc(NC(=O)c3ccc(N4CCN(C)CC4)cc3)c2C1`, the result_ITMP is listed as 3.48%.

In the case of `COc1cc2c(Nc3ccc(Br)cc3F)ncnc2cc1OCC1CCN(C)CC1`, the result_ITMP was 105%.

With `CN(C)[C@@H](CCOc1cccc2ccccc12)c1ccccc1`, the result_ITMP was 43.4%.

Consider `Cc1ccccc1N(C)C(=O)c1ccc(S(=O)c2nccs2)c([N+](=O)[O-])c1` (stereo not drawn), for which the result_ITMP was determined as 70.1%.

Regarding `O=C([O-])[C@H](CC(=O)N1C[C@H]2CCCC[C@H]2C1)Cc1ccccc1`, the result_ITMP is listed as -4.71%.

Take `O=C(O)[C@@H]1C[C@@H](C2CCCCC2)CN1C(=O)CP(=O)(O)CCCCc1ccccc1`: the result_ITMP is -0.11%.

For the compound `CCOc1ccc(C(=O)OCCN(CC)CC)cc1`, the result_ITMP was 0.82%.

As for `COc1ccc2cc(-c3[nH]c(-c4ccc(S(C)=O)cc4)nc3-c3ccncc3)ccc2c1` (stereo not drawn), the result_ITMP is -3.68%.

In the case of `C[C@@]1(O)[C@H](O)[C@@H](CO)O[C@H]1n1cnc2c(O)nc(N)nc21`, the result_ITMP was 7.18%.

For `O=S(=O)([O-])c1ccc(O)cc1`, the result_ITMP is reported as -0.61%.

Regarding `C[C@H]1O[C@@H](O[C@H]2CC[C@@]3(C)[C@H](CC[C@@H]4[C@@H]3C[C@@H](O)[C@]3(C)[C@@H](C5=CC(=O)OC5)CC[C@]43O)C2)C[C@H](O)[C@@H]1O[C@H]1C[C@H](O)[C@H](O[C@H]2C[C@H](O)[C@H](O[C@@H]3O[C@H](CO)[C@@H](O)[C@H](O)[C@H]3O)[C@@H](C)O2)[C@@H](C)O1`, the result_ITMP was -9.7%.

As for `COc1ccc(CCNCC(O)COc2cccc(C)c2)cc1OC` (stereo not drawn), the result_ITMP is reported as 34.1%.

Consider `OCc1ccc(-c2nn(Cc3ccccc3)c3ccccc23)o1`, for which the result_ITMP is -1.24%.

For the compound `Nc1ccc(S(=O)(=O)[N-]c2cnc3ccccc3n2)cc1`, the result_ITMP is -3.26%.

As to `CC1(C)S[C@@H]2C(N3C(=O)[C@@H](c4ccccc4)NC3(C)C)C(=O)N2[C@H]1C(=O)[O-]` (stereo partly drawn), the result_ITMP is listed as -1.52%.

For the compound `CN1CCCC(n2nc(Cc3ccc(Cl)cc3)c3ccccc3c2=O)CC1` (stereo not drawn), the result_ITMP worked out at 57.2%.

As for `Cc1ccc(NC(=O)c2ccc(CN3CCN(C)CC3)cc2)cc1Nc1nc(-c2cccnc2)cs1`, the result_ITMP was found to be 54%.

With `CCCCOc1cc(C(=O)OCCN(CC)CC)ccc1N`, the result_ITMP is on record as 18.9%.

Consider `Cc1c[nH]c(=O)n(CCCN2CCN(c3ccccc3OCC(F)(F)F)CC2)c1=O`, for which the result_ITMP came out at -1.42%.

As for `CC(CN(C)C)CN1c2ccccc2Sc2ccccc21` (stereo not drawn) [R4A_0005516_001 / SPE_A49225603], the result_ITMP is reported as 81.1%.

Turning to `CC(CN(C)C)CN1c2ccccc2Sc2ccccc21` (stereo not drawn) [R4A_0005516_001 / SPE_M58473998], the result_ITMP is 17.1%.

For `CC1(C)S[C@@H]2[C@H](NC(=O)C(C(=O)[O-])c3ccccc3)C(=O)N2[C@H]1C(=O)[O-]` (stereo partly drawn), the result_ITMP is -1.48%.

Regarding `COc1cc(NC(=O)c2ccc(-c3ccc(Cl)cc3)o2)cc(OC)c1`, the result_ITMP turned out to be 2.29%.

As to `Cc1[nH]c2ccc(Cl)cc2c1C1=CCNCC1`, the result_ITMP amounted to 96.8%.

Turning to `C[C@@H]1CC[C@@]2(OC1)O[C@H]1C[C@H]3[C@@H]4CC=C5C[C@@H](O[C@@H]6O[C@H](CO)[C@@H](O[C@@H]7O[C@@H](C)[C@H](O)[C@@H](O)[C@H]7O)[C@H](O)[C@H]6O[C@@H]6O[C@@H](C)[C@H](O)[C@@H](O)[C@H]6O)CC[C@]5(C)[C@H]4CC[C@]3(C)[C@H]1[C@@H]2C`, the result_ITMP is 18.9%.

`C[C@H](Oc1cc(-c2cnn(C3CCNCC3)c2)cnc1N)c1c(Cl)ccc(F)c1Cl`: the result_ITMP stood at 70.2%.

As for `OCCN1CCN(CCCN2c3ccccc3C=Cc3ccccc32)CC1`, the result_ITMP came out at 50.3%.

`CC(=O)Nc1ccc(NC(=S)NC(=O)c2ccc(C(C)(C)C)cc2)cc1`: the result_ITMP is on record as 2.55%.

Take `CCOC(=O)Nc1ccc2c(c1)N(C(=O)CCN1CCOCC1)c1ccccc1S2`: the result_ITMP turned out to be -8.3%.

On to `Nc1ncnc2c1c(-c1ccc(Oc3ccccc3)cc1)nn2C1CCCC1`, for which the result_ITMP was -1.17%.
